The values below come from PubChem BioAssay (NCATS).

Molecules are shown by their SMILES. Results filed as inconclusive are left out. A number with no mark means an inactive call. Active and inactive are the calls of the source. Calls follow the shape of the dose curve; as a rule, active = well fitted inhibition curve with a large enough effect; inconclusive = small, poorly fitted or top-dose-only effect; inactive = no such curve, though single readings can be large or run the other way.

Assay [1] concerns Zika virus NS2B-NS3 protease (unlinked complex). Description: Primary screen GU Rhodamine qHTS for Zika virus inhibitors: Unlinked NS2B-NS3 protease assay (AID 1347159). Also: nearly all actives have a fitted effect of over 60% in size. The method in brief: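 Unlinked NS2B/NS3, 25 nM; Rhod110 peptide, 1.5 microM; compounds, up to 114 microM. Reaction run 15 min at RT in 10 mM Tris-HCl pH 8.0, 0.01% Tween 20; kinetic fluorescence change fitted with a 4-parameter Hill model.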
(Quantitative high-throughput screening tests each substance at several concentrations.)

For assay [2], the system named is Zika virus NS2B-NS3 protease (linked construct). Description: Primary screen NINDS Rhodamine qHTS for Zika virus inhibitors (AID 1347160). Also: nearly all actives have a fitted effect of over 55% in size. The method in brief: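 Single-chain NS2B-NS3 protease, 25 nM, pH 8.0; compounds preincubated 15 min. Activity: Rhodamine110 release from 1.5 microM substrate over 15 min, room temperature, data fitted to 4-parameter Hill.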
% is scaled to controls: 0 for no effect and ±100 for the full control effect.

Regarding `CC1OC(OC2CCC3(C)C(CCC4(C)C3CC=C3C5CC(C)(C)CCC5(C(=O)OC5OC(CO)C(O)C(O)C5O)CCC34C(=O)O)C2(C)C)C(O)C(O)C1O` (stereo not given), the Potency entry in assay [1] and in assay [2] was “inactive” each time.

For the compound `CC#CC(=O)N1CCC[C@H]1c1nc(-c2ccc(C(=O)Nc3ccccn3)cc2)c2c(N)nccn12`, the Potency result in assay [1] and in assay [2] was “inactive” in each case.

Consider `CS(=O)(=O)c1ccc(-c2nnc(/C=C/c3nnc(-c4ccc(C#N)cc4)o3)n2-c2ccccc2Cl)nc1`, for which the Potency entry in assay [1] and in assay [2] was “inactive” each time.

Consider `C[C@@H]1O[C@@H](O[C@H]2[C@H](O[C@H]3[C@H](O[C@H]4CC[C@@]5(C)C(CC[C@]6(C)C5CC=C5[C@@H]7CC(C)(C)CC[C@]7(C(=O)O[C@@H]7O[C@H](CO)[C@@H](O[C@@H]8O[C@@H](C)[C@H](O)[C@@H](O)[C@H]8O)[C@H](O)[C@H]7O)CC[C@]56C)C4(C)C)OC[C@H](O)[C@@H]3O)O[C@H](CO)[C@@H](O)[C@@H]2O)[C@H](O)[C@H](O)[C@H]1O` (stereo not given in full), for which the activity change, negative = inhibition in assay [1] was 6.71% [at 19.1 µM]; in assay [2] it was 35.2% [at 10.7 µM].

Take `CC(=O)O[C@@](C)(C(=O)/C=C/C(C)(C)O)[C@H]1[C@H](O)C[C@@]2(C)[C@@H]3CC=C4[C@@H](C=C(O)C(=O)C4(C)C)[C@]3(C)C(=O)C[C@]12C`: the Potency result in assay [1] and in assay [2] was “inactive” throughout.

For `O=C(c1ccc(/C=C/c2n[nH]c3ccccc23)cc1)N1CCNCC1`, the Potency result in assay [1] and in assay [2] was “inactive” in each case.

For `CC(=O)O[C@H]1[C@H](O[C@H]2[C@@H]3C=CO[C@@H](O[C@@H]4O[C@H](CO)[C@@H](O)[C@H](O)[C@H]4O)[C@@H]3[C@@]3(CO)O[C@@H]23)O[C@@H](C)[C@H](OC(=O)/C=C/c2ccccc2)[C@H]1OC(=O)/C=C/c1ccccc1`, the Potency result in assay [1] and in assay [2] was “inactive” in each case.

`CC1=C(C)C(=O)OC(C(C)C2CCC3C4CC=C5CC(OC6OC(COC7OC(CO)C(O)C(O)C7O)C(O)C(O)C6O)CC(O)C5(C)C4CCC23C)C1` (stereo not given): the Potency result in assay [1] and in assay [2] was “inactive” each time.

Turning to `COc1cc(/C=C/C(=O)O[C@H]2[C@H](O)[C@@H](CO)O[C@@]2(CO)O[C@H]2O[C@H](CO)[C@@H](O)[C@H](O)[C@H]2O)ccc1O`, the Potency result in assay [1] and in assay [2] was “inactive” in each case.

As to `Cc1c[nH]c2nccc(Oc3c(F)cc(Nc4cc(Cl)nc(N)n4)cc3F)c12`, the Potency entry in assay [1] and in assay [2] was “inactive” each time.

Take `CC(C)O[C@@H]1O[C@H](CO)[C@@H](O)[C@H](O)[C@H]1O`: the Potency entry in assay [1] and in assay [2] was “inactive” throughout.

Take `C[C@@H]1O[C@@H](O[C@H]2[C@H](OC(=O)[C@]34CCC(C)(C)C[C@H]3C3=CCC5[C@@]6(C)C[C@H](O)[C@H](O[C@@H]7O[C@H](CO)[C@@H](O)[C@H](O)[C@H]7O)[C@@](C)(CO)C6[C@H](O)C[C@@]5(C)[C@]3(C)C[C@H]4O)OC[C@H](O)[C@@H]2O)[C@H](O)[C@H](O)[C@H]1O[C@@H]1OC[C@@H](O)[C@H](O[C@H]2OC[C@](O)(CO)[C@H]2O)[C@H]1O` (stereo not given in full): the activity change, negative = inhibition in assay [1] was 7.01% [at 19.1 µM]; in assay [2], 18.3% [at 10.7 µM].

As to `COc1cc2c(cc1O)CC[C@H]1[C@@H]2CC[C@]2(C)[C@H](O)CC[C@@H]12`, the Potency result in assay [1] and in assay [2] was “inactive” each time.

Turning to `CCNC(=O)Nc1ncc(-c2cc(-c3c(C)cc(OC)cc3C)nc(-c3cnccn3)n2)s1`, the Potency result in assay [1] and in assay [2] was “inactive” throughout.

Consider `COc1ncc2cc(C(=O)Nc3cc(C(=O)NCc4cccc(Cl)c4)ccc3Cl)c(=O)[nH]c2n1`, for which the Potency entry in assay [1] and in assay [2] was “inactive” in each case.

Turning to `CC1=C2C[C@H]3O[C@@]3(C)CCC3O[C@@]3(C)C[C@@]2(O)OC1=O` (stereo not given in full), the Potency result in assay [1] and in assay [2] was “inactive” each time.

For `CCCCNc1ncc2c(-c3ccc(F)cc3)nn(CC3CCC(N)CC3)c2n1` (stereo not given), the Potency result in assay [1] and in assay [2] was “inactive” throughout.

For the compound `COc1ccc(-c2ccc3c(N4CCOCC4)nc(N4CC(C)OC(C)C4)nc3n2)cc1CO` (stereo not given), the Potency entry in assay [1] and in assay [2] was “inactive” in each case.

Regarding `C=C1C(OC(C)=O)CCC2(C)CC3(OC)OC(=O)C(C)=C3CC12` (stereo not given), the Potency result in assay [1] and in assay [2] was “inactive” in each case.

Regarding `Cc1c(F)cc(C(=O)NC2CC2)cc1-c1c(F)cn2c(C(C)(C)C)nnc2c1F`, the Potency entry in assay [1] and in assay [2] was “inactive” in each case.

As to `CC(C)C(CO)Nc1nc(Nc2ccc(C(=O)O)c(Cl)c2)c2ncn(C(C)C)c2n1` (stereo not given), the Potency entry in assay [1] and in assay [2] was “inactive” each time.

Regarding `C[C@@H]1CN(Cc2ncccn2)C[C@H]1c1nc2c(cnn2C2CCOCC2)c(=O)[nH]1`, the Potency entry in assay [1] and in assay [2] was “inactive” in each case.

On to `CC(=O)CC1CCC(C(C)C(=O)OCC(O)CO)O1` (stereo not given), for which the Potency entry in assay [1] and in assay [2] was “inactive” in each case.

Regarding `C[C@H]1C(=O)N2c3ccccc3[C@@]3(O)C[C@@H]4C(=O)N[C@](C)(c5nc6ccccc6c(=O)n54)N1[C@@H]23`, the Potency entry in assay [1] and in assay [2] was “inactive” throughout.

With `N#Cc1ccc(C(=O)N2CCC3(CC2)N=C(N)c2c(F)ccc(F)c2N3)cn1`, the Potency result in assay [1] and in assay [2] was “inactive” each time.

For the compound `C=C(C)C1CC[C@]2(C(=O)O)CC[C@]3(C(=O)O)[C@H](CCC4[C@@]5(C)CC[C@H](O)C(C)(C)C5CC[C@]43C)C12` (stereo not given in full), the Potency result in assay [1] and in assay [2] was “inactive” each time.

In the case of `CN1CCN(C2CCC(n3cc(-c4ccc(Oc5ccccc5)cc4)c4c(N)ncnc43)CC2)CC1` (stereo not given), the Potency result in assay [1] and in assay [2] was “inactive” in each case.

As for `COc1cc2c(cc1OC)N1C(=O)C[C@]34C=CCN5CC[C@@H]2[C@@H](CC3)[C@]514`, the Potency entry in assay [1] and in assay [2] was “inactive” throughout.

In the case of `CC(C)c1nnc(-c2ccc(-c3ccccc3)nc2)n1-c1cccc2nonc12`, the Potency result in assay [1] and in assay [2] was “inactive” each time.

As to `C[C@@H]1[C@H]2[C@H](O[C@@H]3O[C@H](CO)[C@@H](O)[C@H](O)[C@H]3O)OC=C(C(=O)O)[C@H]2C[C@@H]1O`, the Potency entry in assay [1] and in assay [2] was “inactive” each time.
